KCNQ2 inh: KCNQ2 (rat) channel inhibition. O88943. CHO-K1 KCNQ2, FluxOR thallium flux, 20 min; hits give low values. B-score at 10 µM. 310,000 tested, 1.1% active. AID 2156;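 active = fluorescence ratio B-score at most minus 3 library SDs, with starting brightness B-score within 2 library SDs, cut at about -5.5 in these data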
KCNQ2 pot: KCNQ2 (rat) channel potentiation. O88943. CHO-K1 KCNQ2, FluxOR thallium flux fluorescence; hits give high values. B-score at 10 µM. 310,000 tested, 0.54% active;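 active = fluorescence ratio B-score at least 3 SD of library B-scores, with initial fluorescence B-score within 3 of them, cut at about 5.3 in these data; same plate scores as AID 2156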;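 note: B-score of peak minus minimum over baseline fluorescence ratio after K+ and Tl+ stimulus; positive B-score means potentiation of KCNQ2 with more thallium influx and brighter signal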
Kir21 confirm: confirmation of mouse Kir2.1 potassium channel inhibitors; AID 2032; 2,300 tested, 41% active; Tl flux remaining, % of negative control (hits give low values), % at 10 µM; shares compounds with KCNQ2 pot; Kir2.1-expressing cells, FluxOR thallium flux fluorescence; hits give low values;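 active = Primary-screen hit whose thallium flux fell at least 3 control SD below untreated wells in both duplicates, with normal baseline fluorescence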;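 note: 0% = blank wells without stimulus and 100% = stimulated no-compound controls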
HEK293 Tl flux: alters thallium flux in parental HEK293 cells, Kir2.1 counter-screen. shares compounds with KCNQ2 pot. FluxOR thallium flux fluorescence; 0% = unstimulated blank wells. FluxOR signal as % of negative control (100 = no effect), % at 10 µM. 2,300 tested, 19% active;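 active = dye signal at least 3 control SD above or below untreated wells in both duplicates, raw fluorescence within 3, either direction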;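 note: percent is based on the flux ratio of peak minus minimum fluorescence over baseline F0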
CHO-K1 Tl ctr: parental CHO-K1 activity in KCNQ2 potentiator counter-screen. parental CHO-K1 cells, FluxOR thallium flux fluorescence; zero = vehicle mean+3SD, 100% = vehicle-minus-blank window. 1,200 tested, 43% active. AID 2282. activity increase over 3SD of controls, % at 10 µM. shares compounds with KCNQ2 pot;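 active = signal rise of at least 3 SD above the untreated control mean, in both duplicate wells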;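 note: counter screen of KCNQ2 potentiator hits so any rise reflects channel-independent effects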
KCNQ1 pot spec: selectivity of KCNQ2 potentiators: effect on human KCNQ1 | shares compounds with KCNQ2 pot | CHO KCNQ1 stable, FluxOR thallium flux fluorescence; beyond 3SD, as % of vehicle-control signal | activation over 3SD threshold, % at 10 µM | 1,200 tested, 28% active | AID 2283;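 active = fluorescence ratio rise of at least 3 SD of vehicle wells above their mean, in both replicate wells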;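 note: 0% = vehicle mean plus 3 SD and 100% = vehicle minus unstimulated blank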
Target sequence (P51787 whole entry, looked up): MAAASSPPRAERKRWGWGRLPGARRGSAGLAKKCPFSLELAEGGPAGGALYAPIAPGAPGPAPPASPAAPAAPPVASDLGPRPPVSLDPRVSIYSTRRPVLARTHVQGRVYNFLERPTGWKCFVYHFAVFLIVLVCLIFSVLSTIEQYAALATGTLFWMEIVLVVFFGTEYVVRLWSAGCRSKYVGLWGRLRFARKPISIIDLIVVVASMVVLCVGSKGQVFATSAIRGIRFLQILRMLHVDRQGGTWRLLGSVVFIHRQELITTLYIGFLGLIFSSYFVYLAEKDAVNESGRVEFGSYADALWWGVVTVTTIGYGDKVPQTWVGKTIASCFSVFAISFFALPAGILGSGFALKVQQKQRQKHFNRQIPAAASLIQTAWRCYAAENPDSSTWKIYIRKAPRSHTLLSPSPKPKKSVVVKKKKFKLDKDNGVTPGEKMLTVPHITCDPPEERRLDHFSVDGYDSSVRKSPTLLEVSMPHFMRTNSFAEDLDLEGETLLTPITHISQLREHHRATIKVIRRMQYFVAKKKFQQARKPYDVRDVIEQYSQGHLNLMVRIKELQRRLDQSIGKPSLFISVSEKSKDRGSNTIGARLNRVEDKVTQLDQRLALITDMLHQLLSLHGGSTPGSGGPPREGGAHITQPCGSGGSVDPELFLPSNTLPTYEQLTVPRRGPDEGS
KCNQ2 pot conf: rat KCNQ2 channel potentiator confirmation; potentiation, less the hit threshold, % at 10 µM; shares compounds with KCNQ2 pot; 1,200 tested, 68% active; AID 2287; CHO-KCNQ2 cells, FluxOR thallium flux fluorescence;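 active = fluorescence ratio rising 3 SD or more over the vehicle control mean in both replicates, plus primary screen hit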;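 note: peak minus minimum thallium fluorescence divided by baseline after K/Tl stimulus; 0% = vehicle mean plus 3 SD and 100% = vehicle minus unstimulated blank difference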
Kir2-1 sel: tests whether KCNQ2 potentiators also affect mouse Kir2.1; AID 2345; 1,200 tested, 2% active; activity over 3SD threshold, % at 10 µM; shares compounds with KCNQ2 pot; HEK293 Kir2.1, FluxOR thallium flux fluorescence;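 active = fluorescence ratio rise of at least 3 SD above the vehicle-control mean, seen in both replicates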;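 note: 0% = vehicle mean plus 3 SD and 100% = vehicle minus no-stimulus blank window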
KCNQ2 W236L MoA: potentiates the retigabine-insensitive rat KCNQ2 W236L mutant channel. current increase over 3SD of negative controls (%), hits give high values, % at 25 µM. shares compounds with KCNQ2 pot. AID 2558. CHO KCNQ2-W236L, automated patch clamp current. 940 tested, 10% active;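 active = current increase at least 3 SD of the untreated controls above them in both duplicate recordings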
Starred values were filed as active, the others as inactive. Most compounds without a hit are left out; they make up all but 1.6% or so of the library.

What do the screens show for `CCCCn1cnc2sc(-c3ccccc3)cc2c1=O`?
KCNQ2 inh: inactive; KCNQ2 pot: 0.71

What do the screens show for `O=C(NCc1ccc(F)cc1F)Nc1cnccc1C(F)(F)F`?
KCNQ2 inh: inactive

How did Cc1ccc(C(=O)Nc2ccc3c(c2)nc(CCNC(=O)c2ccco2)n3C)cc1 do in these assays?
KCNQ2 inh: inactive

What do the screens show for `Fc1ccc(N2CCN(Cc3c[nH]c4ccccc34)CC2)cc1`?
KCNQ2 inh: inactive; KCNQ2 pot: 0.09; Kir21 confirm: 19%*; HEK293 Tl flux: inactive

How did COc1ccc(NC(=O)c2c(-c3ccccc3)noc2C)c(OC)c1 do in these assays?
KCNQ2 inh: inactive

How did COc1ccc(C(=O)NCC(c2ccco2)N2CCc3ccccc3C2)cc1 (configuration not stated) do in these assays?
KCNQ2 inh: inactive

How did CCCCc1cc(=O)oc2cc(C)cc(OC(C)C(=O)NC(Cc3c[nH]c4ccc(O)cc34)C(=O)O)c12 (configuration not stated) do in these assays?
KCNQ2 inh: inactive

How did COc1ccc(C(CNC(=O)C(C)Oc2ccc(Br)cc2)N2CCOCC2)cc1 (configuration not stated) do in these assays?
KCNQ2 inh: inactive

What do the screens show for `O=C(NCCc1ccccc1)[C@@H]1CC=C[C@@H]2CCN(Cc3ccc(Cl)c(Cl)c3)C(=O)[C@@H]21`?
KCNQ2 inh: inactive

Results for CCC(C(=O)NCCCN(CC)Cc1ccccc1)n1nc(C)c2sc3ccccc3c2c1=O (configuration not stated) ?
KCNQ2 inh: inactive; Kir21 confirm: 47%*; HEK293 Tl flux: 64%*

How did Cc1ccc(S(=O)(=O)N(CC(=O)c2ccccc2)C(=O)N2CCN(C)CC2)cc1 do in these assays?
KCNQ2 inh: inactive

How did O=C(Nc1ccccc1)c1cc2ccc3ccccc3c2s1 do in these assays?
KCNQ2 inh: inactive; KCNQ2 pot: 0.12

What do the screens show for `O=C(CSc1nncs1)NCCCc1ccccc1`?
KCNQ2 inh: inactive; KCNQ2 pot: 1.3

How did CNC(=S)N(Cc1ccc(OC)cc1)C1CC(=O)N(c2ccc(OC)cc2)C1=O (configuration not stated) do in these assays?
KCNQ2 inh: inactive

Results for CCn1c(=O)c(=O)[nH]c2cc(C(=O)NC(C)c3ccc(S(N)(=O)=O)cc3)ccc21 (configuration not stated) ?
KCNQ2 inh: inactive

What do the screens show for `N#Cc1ccc(CSc2nnc(-c3ccncc3)n2CCc2ccccc2)cc1`?
KCNQ2 inh: inactive

What do the screens show for `Cc1ccc(CNC(=O)CCc2cn(C)c3ccccc23)cc1`?
KCNQ2 inh: inactive; KCNQ2 pot: 1.1

What do the screens show for `O=C(OCc1csc(Nc2ccccc2)n1)c1ccc(Cl)cc1`?
KCNQ2 inh: inactive

How did Cc1cccc(C)c1N(CC(=O)NCc1ccco1)C(=O)CNS(=O)(=O)c1ccc(F)cc1 do in these assays?
KCNQ2 inh: inactive

Results for COc1cc2c(cc1OC)C(c1ccc(-c3ccc(Cl)cc3Cl)o1)=NCC2 ?
KCNQ2 inh: inactive

How did CCCC(=O)NCCCc1nc2ccccc2n1C(C)C do in these assays?
KCNQ2 inh: inactive; KCNQ2 pot: 0.02

What do the screens show for `N/C(=N\OC(=O)c1cc(-c2ccccc2)nc2ccccc12)c1cccnc1`?
KCNQ2 inh: inactive

How did CCOc1ccc(NC(=S)N2CCN(C/C=C/c3ccccc3)CC2)cc1 do in these assays?
KCNQ2 inh: inactive; KCNQ2 pot: 3.7

How did COCCN(C(=O)CSc1nnc(Nc2ccccc2F)s1)c1c(N)n(Cc2ccccc2)c(=O)[nH]c1=O do in these assays?
KCNQ2 inh: inactive

What do the screens show for `c1ccc2c(c1)OC(CCCN1CCCCC1)c1ccccc1S2` (configuration not stated)?
KCNQ2 inh: inactive; Kir21 confirm: 49%*; HEK293 Tl flux: inactive

How did COc1ccc(S(=O)(=O)N2CCCCCC2)cc1NC(=O)c1c2c(nc3ccccc13)CCN(Cc1ccccc1)C2 do in these assays?
KCNQ2 inh: inactive

Results for COc1cccc(/C=C/C(=O)OCC(=O)NC(=O)NC2CCCCC2)c1 ?
KCNQ2 inh: inactive

How did Cn1c(SCc2ccccc2Cl)nc2ccccc21 do in these assays?
KCNQ2 inh: inactive

How did O=S(=O)(Cc1ccccc1)NCCc1cccc(Cl)c1 do in these assays?
KCNQ2 inh: inactive

What do the screens show for `CCCN1CCN(CCCNC(=O)c2ccc3c(=O)n(CCc4ccccc4)c(=O)[nH]c3c2)CC1`?
KCNQ2 inh: inactive

What do the screens show for `COc1cccc(/C=C/C(=O)OCC(=O)Nc2nnc(-c3ccccc3)o2)c1`?
KCNQ2 inh: inactive; KCNQ2 pot: 0.41

Results for CCOC(=O)CC/C(=N\NC(N)=O)c1ccc(OC)c(Cl)c1 ?
KCNQ2 inh: inactive

How did Oc1c(Br)cc(Cl)cc1C=Nc1ccc(N2CCOCC2)cc1 do in these assays?
KCNQ2 inh: inactive; KCNQ2 pot: 11*; Kir21 confirm: inactive; HEK293 Tl flux: inactive; CHO-K1 Tl ctr: -1; KCNQ1 pot spec: 0.5*; KCNQ2 pot conf: 7.7*; Kir2-1 sel: -27; KCNQ2 W236L MoA: inactive

What do the screens show for `O=C(CN(C(=O)CNC(=O)c1ccco1)c1ccccc1F)NC1CCCCC1`?
KCNQ2 inh: inactive; KCNQ2 pot: 0.03

Results for COc1ccc(-c2csc(NC(C)c3nc4cc(Cl)c(Cl)cc4n3CCCO)n2)cc1 (configuration not stated) ?
KCNQ2 inh: inactive; KCNQ2 pot: 0.05
